Screening data as filed in PubChem BioAssay.
A selection: hits, their analogues and other compounds. The true share with any hit is near 4.1%.
hgDAF12 agonist – H. glycines DAF-12 receptor agonists, primary screen, cell-based, luminescence, HEK293, GAL4 fusion, UAS-luciferase; hit rate 1.8% among 370,000; activation, % at 6.8 µM; AID 687014, 2013; HEK293 GAL4-hgDAF12 UAS-luciferase reporter, agonist luminescence; normalized to butyrate control; Nuclear hormone receptor DAF-12 (Heterodera glycines), GAL4 fusion;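 active means activation above a cutoff set at the mean of all screened compounds plus 3 SD, cut at about 10% in these data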;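 further: 0% = DMSO wells and 100% = sodium butyrate wells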
hcDAF-12 act – H. contortus DAF-12 nuclear receptor activators, primary screen, cell-based, luminescence, HEK293, lit1-tk-luc reporter. HEK293 hcDAF-12 lit1-tk-luc reporter; 0% DMSO, 100% Δ7-dafachronic acid. activation, % at 6.8 µM. hit rate 1.4% among 370,000. AID 652067, 2013;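 active means activation above the mean of all tested compounds plus 3 SD, cut at about 5.5% in these data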;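 further: 100% = response to 3 µM Δ7-dafachronic acid high control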
ssDAF-12 act – S. stercoralis DAF-12 nuclear receptor activators, primary screen, cell-based, luminescence, HEK293, GRIP1 co-expression, lit1-tk-luc; hit rate 1% among 370,000; Nuclear hormone receptor DAF-12 (Strongyloides stercoralis); HEK293 ssDAF-12/GRIP1 lit1-tk-luc reporter; % of 3 µM dafachronic acid response; activation, % at 6.8 µM; AID 652126, 2013;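 active means activation above the mean over all tested compounds plus 3 SD, cut at about 0.9% in these data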;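 further: 0% = DMSO-only wells and 100% = 3 µM delta7-dafachronic acid wells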
DAX1 inh-1 – DAX1 (NR0B1) inhibitors, primary screen, cell-based, HEK293, Gal4-DAX1, luciferase luminescence | Nuclear receptor subfamily 0 group B member 1 (Homo sapiens), P51843 | hit rate 0.99% among 340,000 | HEK293 Gal4-DAX1 luciferase reporter | inhibition, % at 6.75 µM;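 active means inhibition above the mean over all tested compounds plus 3 SD, cut at about 4.2% in these data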;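 further: 0% = DAX1-transfected cells with DMSO and 100% = empty-vector control cells with DMSO; inhibition shows as a rise in luminescence from relieved DAX1 repression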
Target sequence (P51843 207-470 limits assumed): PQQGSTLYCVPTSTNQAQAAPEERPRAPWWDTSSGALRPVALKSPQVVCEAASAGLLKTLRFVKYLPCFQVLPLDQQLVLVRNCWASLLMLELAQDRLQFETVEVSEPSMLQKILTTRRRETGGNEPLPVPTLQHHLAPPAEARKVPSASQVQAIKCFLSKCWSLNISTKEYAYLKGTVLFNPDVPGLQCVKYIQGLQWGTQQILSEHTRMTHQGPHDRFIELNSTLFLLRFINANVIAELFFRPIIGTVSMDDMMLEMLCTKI
DAX1 inh-2 – DAX1 (NR0B1) inhibitors on StAR promoter, primary screen, cell-based, luminescence, SF-1 (NR5A1), full-length DAX-1; HEK293T StAR-luciferase reporter, SF-1/DAX-1 repression relief; inhibition, % at 6.8 µM; hit rate 1.1% among 370,000;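 active means inhibition above the mean over all tested compounds plus 3 SD, cut at about 3.6% in these data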;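 further: 0% = DAX-1 cells with DMSO and 100% = cells lacking DAX-1 with DMSO; higher inhibition means more luminescence from relief of DAX-1 repression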
Active calls of the source: *; / = no result shown.

SMILES	hgDAF12 agonist	hcDAF-12 act	ssDAF-12 act	DAX1 inh-1	DAX1 inh-2
CC(NC(=O)c1ccc2ccccc2n1)c1ccccc1 (centres undefined)	-0.7	-0.2	-0.7	5.4*	-0.6
O=C(Nc1ccc(F)c(F)c1)c1ccc2c(c1)OCO2	6.0	2.5	-0.8	1.4	2.9
CC(=O)Nc1ccccc1	-0.5	-0.1	-1.2	1.2	-0.1
CSc1nsc(SCC(=O)Nc2ccc(OC(C)=O)cc2)n1	11.0*	1.4	-0.5	3.1	1.6
Cc1ccc(-c2cc(C(=O)NC3=NCCS3)c3ccccc3n2)cc1C	11.0*	4.5	-0.1	0.1	0.6
Cc1ccc(NCc2ccc(O)c3ncccc23)cc1C	-2.4	-1.5	1.9*	-0.7	-0.1
CN1C(=O)[C@H]2[C@@H](c3ccc(C(F)(F)F)cc3)N[C@]3(CCCN(Cc4ccc(Cl)cc4)C3=O)[C@H]2C1=O	3.9	-1.1	-1.4	0.7	-0.5
O=C(Cn1c(=O)oc2cc(S(=O)(=O)N3CCCC3)ccc21)Nc1ccccn1	-1.4	-0.9	-1.4	/	0.7
COc1ccc(/C=C/C(=O)N(C)C2CCS(=O)(=O)C2)cc1 (centres undefined)	2.1	-0.4	-0.5	0.3	1.8
CCCCC(CC)c1nnc(NC(=O)c2cccs2)s1 (centres undefined)	-2.9	-1.4	-1.6	0.8	-0.4
COc1cc2[nH]c(C)c(-c3ccccc3)c(=O)c2cc1Cl	-2.1	-0.3	0.6	/	-0.3
O=C(NCCO)/C(=C/c1ccc2c(c1)OCO2)NC(=O)c1ccc(Br)cc1	0.5	-1.0	-0.8	4.5*	-0.4
Oc1ccc(-c2csc(Nc3cccc4ccccc34)n2)cc1O	3.6	1.4	2.1*	2.1	-0.1
CCOc1ccc2nc(NS(=O)(=O)Cc3ccccc3)sc2c1	3.3	1.1	0.2	10.0*	-1.0
Nc1c(Cl)ncnc1N/N=C/c1cccnc1	-1.0	1.1	-1.1	5.0*	0.5
Cc1nc2ccc(NC(=O)CCS(=O)(=O)c3ccccc3)cc2s1	9.1	2.4	-0.3	5.2*	0.7
COc1c(C(=O)Nc2nccs2)ccc2ccccc12	8.5	4.8	-0.6	3.4	0.8
CC(C)[C@H](NC(=O)c1ccccc1)C(=O)OCC(=O)NCC1CCCO1 (some centres undefined)	1.6	-1.8	-0.7	0.3	1.6
CCCCNc1cccc2c1S(=O)(=O)N[C@H](Cc1ccccc1)CO2	-2.1	-0.6	-0.6	/	-1.1
CC(=O)c1csc(Nc2ccccc2Cl)n1	6.9	1.3	-0.6	8.7*	0.4
CCC1(c2ccc(Cl)cc2)NC(=S)N(c2ccccc2)N1 (centres undefined)	7.0	5.7*	0.6	0.4	1.2
Cc1cc(OCc2cc(C(=O)N(C)Cc3ccccn3)no2)cc(C)c1Cl	11.3*	1.1	-0.3	1.4	1.1
O=C(Nc1nc2ncccn2c1-c1ccc(F)c(F)c1)c1ccccc1	2.5	1.8	-1.3	/	-1.7
Cc1cccc(-n2ncc3c(N4CCOCC4)ncnc32)c1	1.8	0.2	-1.3	-3.2	3.4
CCCN1Cc2cccc(C(=O)Nc3ccc4c(c3)OCCO4)c2C1=O	1.5	1.0	-0.5	4.6*	0.5
SMILES	hgDAF12 agonist	hcDAF-12 act	ssDAF-12 act	DAX1 inh-1	DAX1 inh-2
Cc1ccc(-c2ccc(NC(=O)C3C4C=CC(C4)C3C(=O)O)cc2)o1 (centres undefined)	12.9*	1.3	-0.7	0.0	1.4
Cc1ccc2[nH]c(O)c(N=O)c2c1	0.3	0.8	-0.4	4.9*	0.2
CC(C)Nc1nc(-c2ccccn2)nc(-c2ccccc2)c1C#N	0.4	-1.8	-1.3	4.8*	-0.3
COC(=O)[C@]12C[C@H](CC(=O)NCCC(C)C)C(=O)N(CCc3ccc(OC)c(OC)c3)C1=C[C@H](COCc1ccccc1)O[C@@H]2C	-2.8	-2.0	-1.3	/	-0.1
CCOCC(=O)Nc1nc2ccc(OCC)cc2s1	10.6*	2.6	-0.8	0.8	0.8
COC(=O)c1ccc(NC(=O)c2nc(S(=O)(=O)Cc3cccc(C)c3)ncc2Cl)cc1	-9.4	-3.5	-1.1	0.3	-2.2
CCc1cc2ccccc2nc1Cl	-0.3	0.1	-1.3	6.1*	0.3
O=C(Nc1ccc2c(c1)OCO2)Nc1ccc(Cl)cc1Cl	6.7	0.6	-1.1	-0.7	1.2
N#CCC[C@H]1CC[C@]2(CCCN(C(=O)c3ccc4ccccc4n3)C2)O1	1.5	-0.8	0.1	/	0.5
Nc1nc2ccccc2cc1C(=O)NCc1ccc(-c2ccccc2)cc1	-9.1	-4.7	-1.8	/	-5.0
O=C(Nc1nc2cc3c(cc2s1)OCCO3)C1=COCCO1	-17.5	-5.9	-3.3	-7.6	-3.2
COc1ccc(/C=C/C(=O)NCCc2nc3ccccc3[nH]2)cc1	2.4	1.1	1.1*	/	-0.8
COc1cc(-c2cc(NC=O)c3ncc(-c4ccc(C(C)=O)cc4)n3c2)cc(OC)c1OC	-4.4	-3.3	-2.2	/	-3.9
Cc1ccc(N(C(=O)CNC(=O)c2ccco2)C(C(=O)NC2CCCC2)c2cccnc2)cc1C (centres undefined)	-1.1	-0.6	-0.9	4.3*	-0.5
O=C(Cc1ccc(NC(=O)C2CCCN(C(=O)c3ccccc3)C2)cc1)Nc1cccc(C(=O)N2CCCCC2)c1 (centres undefined)	-0.1	0.1	-0.6	/	0.9
N#Cc1cc(-c2ccccc2)c[nH]c1=O	0.1	0.8	-1.0	5.3*	0.1
CC(=O)Oc1ccc(Cn2c(C)c(C(=O)NCCC#N)sc2=O)cc1	1.3	-1.2	-0.6	/	1.3
c1ccc(CCNc2nc3ccccc3s2)cc1	5.3	0.5	-0.6	1.6	0.4
CCc1nc2ccc(C(=O)N(C)Cc3ccco3)cn2c1N(C)CCCc1ccccc1	1.4	-2.0	-1.5	/	-1.5
O=C(COc1ccccc1CNCc1ccccc1)Nc1ccccc1	10.7*	-0.4	-1.6	1.7	3.5
O=C(CC(O)CCc1ccccc1)c1ccc(O)cc1 (centres undefined)	1.4	1.6	-0.9	8.4*	1.6
O=C(NC1CCCCN(Cc2ccc(Cl)cc2)C1=O)c1ccc(COc2ccccc2)cc1 (centres undefined)	-0.7	-5.0	-1.7	/	-3.5
COC(=O)[C@H]1C[C@]2(C/C=C(\C)CCC=C(C)C)c3ccccc3N[C@H]2N1	1.5	1.8	-0.2	/	/
O=C(CSc1ncn(-c2ccccc2)n1)NCc1ccccc1	7.3	-0.3	-1.2	0.7	-0.2
Cc1cc(C)cc(NC(=O)C2COc3ccccc3O2)c1 (centres undefined)	-0.5	2.3	-1.1	1.0	0.0
